Measurements published in paper PMC7862700, “An all-to-all approach to the identification of sequence-specific readers for epigenetic DNA modifications on cytosine”.

Tests used:
Experiment in all cases: DAPPL (digital affinity profiling via proximity ligation, sequencing); 10 mM Tris-HCl pH 7.5, 50 mM NaCl, 1 mM DTT, 4% glycerol, room temperature, 30 min; GST-TFs on glutathione beads, 16-mer random dsDNA library, 0.1% formaldehyde crosslink after washing; high values mean tight binding
Settings in all cases: protein: recombinant; tags: N-terminal GST; dsDNA, one strand shown
[1] = molecular target: T1, ERF (Homo sapiens, UniProt P50548 1-548)
T1 sequence: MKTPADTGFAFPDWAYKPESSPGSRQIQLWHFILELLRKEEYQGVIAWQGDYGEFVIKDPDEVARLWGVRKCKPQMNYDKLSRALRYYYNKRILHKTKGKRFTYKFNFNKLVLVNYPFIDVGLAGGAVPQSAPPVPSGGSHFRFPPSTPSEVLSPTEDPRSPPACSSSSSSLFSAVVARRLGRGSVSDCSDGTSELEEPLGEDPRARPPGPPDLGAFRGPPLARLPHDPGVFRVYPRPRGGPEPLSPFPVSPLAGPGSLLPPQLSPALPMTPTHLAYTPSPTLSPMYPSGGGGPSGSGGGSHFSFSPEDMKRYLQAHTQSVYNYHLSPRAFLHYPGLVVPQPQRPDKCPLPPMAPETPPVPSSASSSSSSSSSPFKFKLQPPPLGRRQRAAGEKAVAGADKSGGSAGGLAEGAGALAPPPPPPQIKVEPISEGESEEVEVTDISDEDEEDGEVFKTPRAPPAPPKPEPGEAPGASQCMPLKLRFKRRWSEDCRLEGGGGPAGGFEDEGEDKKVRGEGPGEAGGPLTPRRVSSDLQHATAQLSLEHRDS
In short: (§1)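 After expression in yeast as GST fusions, human transcription factors were bound to glutathione beads, DNA-barcoded and mixed with a tag-only sample. The pools were incubated with 200 nmole of a 16-mer random double-stranded DNA library in Tris/NaCl/DTT/glycerol buffer (30 min, room temperature), washed and crosslinked with 0.1% formaldehyde. Proximity ligation with BsaI/T4 ligase ran for 1 h at 37 °C, before PCR amplification and sequencing on an Illumina NextSeq500. Binding signal is a hexamer's read frequency for a factor divided by its frequency for the tag-only sample.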

[2] = molecular target: T2, ETV3L (Homo sapiens, UniProt Q6ZN32 1-361)
T2 sequence: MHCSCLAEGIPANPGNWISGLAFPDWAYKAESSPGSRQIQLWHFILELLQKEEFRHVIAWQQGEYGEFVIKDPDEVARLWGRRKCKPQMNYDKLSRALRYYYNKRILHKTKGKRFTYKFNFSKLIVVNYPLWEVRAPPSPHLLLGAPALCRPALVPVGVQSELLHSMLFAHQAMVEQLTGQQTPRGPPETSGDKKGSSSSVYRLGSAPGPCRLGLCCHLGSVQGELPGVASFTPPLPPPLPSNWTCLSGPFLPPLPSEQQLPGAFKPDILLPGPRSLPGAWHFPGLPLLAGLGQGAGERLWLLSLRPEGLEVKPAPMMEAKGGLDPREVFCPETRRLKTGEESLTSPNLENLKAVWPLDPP
In short: as §1

[3] = molecular target: T3, ETS2 (Homo sapiens, UniProt P15036 1-469)
T3 sequence: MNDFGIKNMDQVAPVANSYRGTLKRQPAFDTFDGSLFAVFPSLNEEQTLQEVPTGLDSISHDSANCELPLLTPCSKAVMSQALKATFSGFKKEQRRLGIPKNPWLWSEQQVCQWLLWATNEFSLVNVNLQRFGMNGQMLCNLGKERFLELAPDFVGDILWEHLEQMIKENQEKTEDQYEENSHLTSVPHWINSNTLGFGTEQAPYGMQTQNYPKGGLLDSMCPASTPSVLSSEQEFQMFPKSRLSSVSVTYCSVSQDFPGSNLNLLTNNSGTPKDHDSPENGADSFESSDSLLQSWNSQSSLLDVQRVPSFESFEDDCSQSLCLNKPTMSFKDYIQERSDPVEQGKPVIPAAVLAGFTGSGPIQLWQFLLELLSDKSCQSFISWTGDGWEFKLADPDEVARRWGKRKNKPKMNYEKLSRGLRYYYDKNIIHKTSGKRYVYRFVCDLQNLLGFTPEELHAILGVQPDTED
In short: as §1

[4] = molecular target: T4, SPDEF (Homo sapiens, UniProt O95238 1-335)
T4 sequence: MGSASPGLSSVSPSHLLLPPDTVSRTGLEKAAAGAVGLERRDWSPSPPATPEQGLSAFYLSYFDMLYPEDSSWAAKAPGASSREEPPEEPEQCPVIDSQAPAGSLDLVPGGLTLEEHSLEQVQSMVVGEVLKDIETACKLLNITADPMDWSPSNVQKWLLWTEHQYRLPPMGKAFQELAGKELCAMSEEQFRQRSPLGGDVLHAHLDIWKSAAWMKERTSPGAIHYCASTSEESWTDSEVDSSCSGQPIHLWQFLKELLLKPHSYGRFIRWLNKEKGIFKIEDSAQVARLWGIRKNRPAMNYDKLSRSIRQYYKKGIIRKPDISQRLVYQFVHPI
In short: as §1

[5] = molecular target: T5, ETV7 (Homo sapiens, UniProt Q9Y603 1-341)
T5 sequence: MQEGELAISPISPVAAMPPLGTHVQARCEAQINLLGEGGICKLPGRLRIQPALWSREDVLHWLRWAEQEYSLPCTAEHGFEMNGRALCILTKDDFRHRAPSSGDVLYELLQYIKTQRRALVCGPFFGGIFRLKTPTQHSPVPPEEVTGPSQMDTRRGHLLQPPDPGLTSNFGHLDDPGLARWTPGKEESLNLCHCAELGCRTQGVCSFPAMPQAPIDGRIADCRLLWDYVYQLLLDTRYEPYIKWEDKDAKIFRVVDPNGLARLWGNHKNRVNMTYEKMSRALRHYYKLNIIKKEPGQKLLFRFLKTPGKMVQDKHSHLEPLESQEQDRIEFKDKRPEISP
In short: as §1

[6] = molecular target: T6, ELF5 (Homo sapiens, UniProt Q9UKW6-2 1-255)
T6 sequence: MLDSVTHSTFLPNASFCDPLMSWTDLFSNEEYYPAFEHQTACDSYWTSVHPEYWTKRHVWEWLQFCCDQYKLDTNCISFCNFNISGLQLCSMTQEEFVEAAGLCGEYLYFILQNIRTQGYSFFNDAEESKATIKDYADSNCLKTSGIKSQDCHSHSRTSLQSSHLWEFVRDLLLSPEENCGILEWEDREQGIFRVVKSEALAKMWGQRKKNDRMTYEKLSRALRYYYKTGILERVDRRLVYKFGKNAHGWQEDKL
In short: as §1

[7] = molecular target: T7, ETV3 (Homo sapiens, UniProt P41162-2 1-143)
T7 sequence: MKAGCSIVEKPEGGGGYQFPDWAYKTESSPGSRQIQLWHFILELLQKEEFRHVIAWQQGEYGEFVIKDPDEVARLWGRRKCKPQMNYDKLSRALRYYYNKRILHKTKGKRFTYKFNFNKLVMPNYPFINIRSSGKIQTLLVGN
In short: as §1

[8] = molecular target: ETV6 (Homo sapiens, UniProt P41212 1-452)
Chain of ETV6 (P41212 whole entry): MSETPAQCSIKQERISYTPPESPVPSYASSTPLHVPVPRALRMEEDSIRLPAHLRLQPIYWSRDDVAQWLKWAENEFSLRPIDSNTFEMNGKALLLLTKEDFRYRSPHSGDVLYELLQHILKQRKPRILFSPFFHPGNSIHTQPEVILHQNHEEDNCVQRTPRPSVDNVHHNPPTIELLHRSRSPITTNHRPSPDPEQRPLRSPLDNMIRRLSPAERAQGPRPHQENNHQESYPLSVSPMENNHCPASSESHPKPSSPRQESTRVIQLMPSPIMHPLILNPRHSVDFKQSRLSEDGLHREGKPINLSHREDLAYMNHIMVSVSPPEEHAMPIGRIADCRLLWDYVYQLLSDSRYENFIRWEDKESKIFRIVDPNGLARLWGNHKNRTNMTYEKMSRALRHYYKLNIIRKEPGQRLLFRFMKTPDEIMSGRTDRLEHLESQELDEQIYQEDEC
In short: as §1

Sequence	binding signal [1]	binding signal [2]	binding signal [3]	binding signal [4]	binding signal [5]	binding signal [6]	binding signal [7]	binding signal [8]
TATAAA	1.25 fold enrichment (6-mer frequency, TF over GST control)	1.15 fold enrichment (6-mer frequency, TF over GST control)	1.27 fold enrichment (6-mer frequency, TF over GST control)	1.21 fold enrichment (6-mer frequency, TF over GST control)	1.12 fold enrichment (6-mer frequency, TF over GST control)	1.24 fold enrichment (6-mer frequency, TF over GST control)	1.24 fold enrichment (6-mer frequency, TF over GST control)	1.21 fold enrichment (6-mer frequency, TF over GST control)
TTGTTT	1.45 fold enrichment (6-mer frequency, TF over GST control)	1.46 fold enrichment (6-mer frequency, TF over GST control)	1.39 fold enrichment (6-mer frequency, TF over GST control)	1.32 fold enrichment (6-mer frequency, TF over GST control)	1.6 fold enrichment (6-mer frequency, TF over GST control)	1.37 fold enrichment (6-mer frequency, TF over GST control)	1.5 fold enrichment (6-mer frequency, TF over GST control)	1.53 fold enrichment (6-mer frequency, TF over GST control)
ACGTAT	1.15 fold enrichment (6-mer frequency, TF over GST control)	1.28 fold enrichment (6-mer frequency, TF over GST control)	1.27 fold enrichment (6-mer frequency, TF over GST control)	1.36 fold enrichment (6-mer frequency, TF over GST control)	1.25 fold enrichment (6-mer frequency, TF over GST control)	1.16 fold enrichment (6-mer frequency, TF over GST control)	1.26 fold enrichment (6-mer frequency, TF over GST control)	1.22 fold enrichment (6-mer frequency, TF over GST control)
CCCCCT	1.38 fold enrichment (6-mer frequency, TF over GST control)	1.23 fold enrichment (6-mer frequency, TF over GST control)	1.14 fold enrichment (6-mer frequency, TF over GST control)	1.05 fold enrichment (6-mer frequency, TF over GST control)	1.17 fold enrichment (6-mer frequency, TF over GST control)	1.37 fold enrichment (6-mer frequency, TF over GST control)	1.27 fold enrichment (6-mer frequency, TF over GST control)	1.15 fold enrichment (6-mer frequency, TF over GST control)
CACGTT	1.36 fold enrichment (6-mer frequency, TF over GST control)	1.21 fold enrichment (6-mer frequency, TF over GST control)	1.3 fold enrichment (6-mer frequency, TF over GST control)	1.18 fold enrichment (6-mer frequency, TF over GST control)	1.35 fold enrichment (6-mer frequency, TF over GST control)	1.12 fold enrichment (6-mer frequency, TF over GST control)	1.19 fold enrichment (6-mer frequency, TF over GST control)	1.27 fold enrichment (6-mer frequency, TF over GST control)
CGTACT	1.27 fold enrichment (6-mer frequency, TF over GST control)	1.1 fold enrichment (6-mer frequency, TF over GST control)	1.23 fold enrichment (6-mer frequency, TF over GST control)	1.11 fold enrichment (6-mer frequency, TF over GST control)	1.1 fold enrichment (6-mer frequency, TF over GST control)	1.2 fold enrichment (6-mer frequency, TF over GST control)	1.2 fold enrichment (6-mer frequency, TF over GST control)	1.2 fold enrichment (6-mer frequency, TF over GST control)
AATGCA	1.3 fold enrichment (6-mer frequency, TF over GST control)	1.28 fold enrichment (6-mer frequency, TF over GST control)	1.28 fold enrichment (6-mer frequency, TF over GST control)	1.23 fold enrichment (6-mer frequency, TF over GST control)	1.3 fold enrichment (6-mer frequency, TF over GST control)	1.31 fold enrichment (6-mer frequency, TF over GST control)	1.25 fold enrichment (6-mer frequency, TF over GST control)	1.37 fold enrichment (6-mer frequency, TF over GST control)
GAAAAT	1.18 fold enrichment (6-mer frequency, TF over GST control)	1.15 fold enrichment (6-mer frequency, TF over GST control)	1.13 fold enrichment (6-mer frequency, TF over GST control)	1.05 fold enrichment (6-mer frequency, TF over GST control)	1.2 fold enrichment (6-mer frequency, TF over GST control)	1.17 fold enrichment (6-mer frequency, TF over GST control)	1.07 fold enrichment (6-mer frequency, TF over GST control)	1.19 fold enrichment (6-mer frequency, TF over GST control)
CTGCAT	1.38 fold enrichment (6-mer frequency, TF over GST control)	1.66 fold enrichment (6-mer frequency, TF over GST control)	1.4 fold enrichment (6-mer frequency, TF over GST control)	1.57 fold enrichment (6-mer frequency, TF over GST control)	1.41 fold enrichment (6-mer frequency, TF over GST control)	1.29 fold enrichment (6-mer frequency, TF over GST control)	1.24 fold enrichment (6-mer frequency, TF over GST control)	1.25 fold enrichment (6-mer frequency, TF over GST control)
TTGGTG	1.28 fold enrichment (6-mer frequency, TF over GST control)	1.25 fold enrichment (6-mer frequency, TF over GST control)	1.32 fold enrichment (6-mer frequency, TF over GST control)	1.33 fold enrichment (6-mer frequency, TF over GST control)	1.15 fold enrichment (6-mer frequency, TF over GST control)	1.27 fold enrichment (6-mer frequency, TF over GST control)	1.32 fold enrichment (6-mer frequency, TF over GST control)	1.18 fold enrichment (6-mer frequency, TF over GST control)
TTTCAT	1.25 fold enrichment (6-mer frequency, TF over GST control)	1.15 fold enrichment (6-mer frequency, TF over GST control)	1.17 fold enrichment (6-mer frequency, TF over GST control)	1.2 fold enrichment (6-mer frequency, TF over GST control)	1.2 fold enrichment (6-mer frequency, TF over GST control)	1.23 fold enrichment (6-mer frequency, TF over GST control)	1.22 fold enrichment (6-mer frequency, TF over GST control)	1.13 fold enrichment (6-mer frequency, TF over GST control)
TAGATG	1.54 fold enrichment (6-mer frequency, TF over GST control)	1.36 fold enrichment (6-mer frequency, TF over GST control)	1.3 fold enrichment (6-mer frequency, TF over GST control)	1.35 fold enrichment (6-mer frequency, TF over GST control)	1.33 fold enrichment (6-mer frequency, TF over GST control)	1.27 fold enrichment (6-mer frequency, TF over GST control)	1.22 fold enrichment (6-mer frequency, TF over GST control)	1.24 fold enrichment (6-mer frequency, TF over GST control)
AGTATT	1.3 fold enrichment (6-mer frequency, TF over GST control)	1.22 fold enrichment (6-mer frequency, TF over GST control)	1.17 fold enrichment (6-mer frequency, TF over GST control)	1.05 fold enrichment (6-mer frequency, TF over GST control)	1.3 fold enrichment (6-mer frequency, TF over GST control)	1.27 fold enrichment (6-mer frequency, TF over GST control)	1.19 fold enrichment (6-mer frequency, TF over GST control)	1.32 fold enrichment (6-mer frequency, TF over GST control)
TCTAAT	1.26 fold enrichment (6-mer frequency, TF over GST control)	1.14 fold enrichment (6-mer frequency, TF over GST control)	1.21 fold enrichment (6-mer frequency, TF over GST control)	1.21 fold enrichment (6-mer frequency, TF over GST control)	1.07 fold enrichment (6-mer frequency, TF over GST control)	1.11 fold enrichment (6-mer frequency, TF over GST control)	1.05 fold enrichment (6-mer frequency, TF over GST control)	1.2 fold enrichment (6-mer frequency, TF over GST control)
TTCTTA	1.21 fold enrichment (6-mer frequency, TF over GST control)	1.4 fold enrichment (6-mer frequency, TF over GST control)	1.24 fold enrichment (6-mer frequency, TF over GST control)	1.4 fold enrichment (6-mer frequency, TF over GST control)	1.38 fold enrichment (6-mer frequency, TF over GST control)	1.35 fold enrichment (6-mer frequency, TF over GST control)	1.34 fold enrichment (6-mer frequency, TF over GST control)	1.4 fold enrichment (6-mer frequency, TF over GST control)
